By inhibition is commonly meant the relative decrease from the control value, in per cent.

Screen size: about 290,000 compounds; about 3,000 (1%) were called active. Cut-off read from the data, not from the text of the source: active = inhibition mostly above about 36% (no sharp cut-off); inactive = mostly below about 34%. Only a selection was taken, and actives are over-represented in it overall.

The nature of the assay: inhibition of NOD1-driven NF-kB reporter – cell-based, luminescence, uHTS, primary screen (AID 1578).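 Note: HEK-293T reporter cells stimulated with the NOD1 agonist gamma-tri-DAP.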 The settings on record: NOD1-driven NF-kB luciferase reporter cells, at 4 µM, hits give high values. For orientation: A reporter such as luciferase makes a cellular process visible.
As to `CCOCCCNC(=S)N1CCN(Cc2ccco2)CC1`, the inhibition was 57.4% (active).

With `CCN1CCSc2ccc(C(=O)Nc3ccc(NC(C)=O)cc3)cc21`, the inhibition is 4% (inactive). For the compound `Cc1ccc(NC(=S)N=Nc2c(O)[nH]c3ccccc23)cc1`, the inhibition is 50.7% (active). As for `O=c1cc(NS(=O)(=O)c2ccccc2)nc(SCc2ccc(Cl)cc2)[nH]1`, the inhibition is -1.1% (inactive). As to `O=C(c1cnsn1)N1CCC(CO)(Cc2ccc(Cl)cc2)CC1`, the inhibition is -10.4% (inactive).

On to `O=C1C(Cl)=C(NCCCO)C(=O)c2ccccc21`, for which the inhibition was -20.7% (inactive).

For the compound `CN(Cc1ccccc1F)c1nc(-c2cccs2)nc2ccccc12`, the inhibition is 67.9% (active). As for `FC(F)(F)c1ccc(C2NCCc3sccc32)cc1` (centres undefined), the figure is -38.2% (inactive). As for `FC(F)(F)c1cccc(Cn2cnc(NC(=S)NCCc3ccccc3)n2)c1`, the figure is -22.4% (inactive). The figure for `COC(=O)C(C)n1cnc2c(nnn2-c2ccccc2)c1=O` (centres undefined) is -9.8% (inactive); for `Brc1ccc(N=Nc2ccc3ccccc3n2)cc1` it is 43.4% (active); for `O=C(O)CCn1[nH]c(=O)c2ccccc2c1=O` it is -7.7% (inactive).

On to `CCOc1ccc(N2C(=O)CC(NCCNc3ccc(C(=O)c4cccs4)cc3)C2=O)cc1` (centres undefined), for which the inhibition is -13.5% (inactive).

Turning to `COc1ccc(C(O)c2nc3ccccc3n2C)cc1OC` (centres undefined), the inhibition is 33.1% (inactive). For `CSCCC(NC(=O)OCc1ccccc1)C(=O)NCc1cccnc1` (centres undefined), the inhibition was -10.2% (inactive). Take `O=C(CCn1c2c(c3ccccc31)CCCC2)NNC(=O)c1ccccc1Cl`: the inhibition was -15.4% (inactive). As for `Cc1csc(NC(=O)c2ccc(N3CCCC3=O)cc2)n1`, the figure is 39.5% (active); as for `N=c1c2c(n(Cc3ccc(F)cc3)c3c1CCC3)CCCC2`, 22.1% (inactive); as for `Cn1ncnc1SCc1cn2cccnc2n1`, -16.1% (inactive). Consider `Cc1ccc(O)c(C(CC(=O)NCc2ccco2)c2ccccc2)c1` (centres undefined), for which the inhibition was -21.1% (inactive). As to `O=C(CN1CCCCCCC1)N/N=C/c1ccc([N+](=O)[O-])o1`, the inhibition was 8.4% (inactive).

Turning to `C/C(=N\NC(=O)c1ccoc1C)c1ccc(Br)s1`, the inhibition was 15.3% (inactive). The figure for `O=C(CN1C2=NCCN2c2ccccc21)c1ccc(Br)cc1` is 6.8% (inactive); for `CC(=O)C1=C(C)NC(=O)NC1c1cccc([N+](=O)[O-])c1O` (centres undefined) it is -9.2% (inactive). With `CCOC(=O)C1CCN(S(=O)(=O)c2c(Cl)ccc3nonc23)CC1`, the inhibition was 102% (active). Take `COc1ccc(CCNC(=O)Cn2c(=O)n(-c3cc(F)ccc3F)c(=O)c3sccc32)cc1OC`: the inhibition is -47.6% (inactive). The figure for `O=C(CSc1ncn[nH]1)NCCCc1ccccc1` is -16.5% (inactive); for `COc1cc(C=O)ccc1OC(=O)c1ccc(C(C)C)cc1` it is -9.5% (inactive); for `C=CCN=C(NC#N)SCC(=O)NC(C)(C)C` it is 1.5% (inactive).

For the compound `CCOc1ccccc1C1C(C#N)=C(N)Oc2cc(C)n(Cc3ccccn3)c(=O)c21` (centres undefined), the inhibition is 4.8% (inactive). As for `Cc1ccc(OCc2cc(C(=O)NCc3cc(F)ccc3C)no2)cn1`, the figure is -13.5% (inactive). As for `CCC(=O)Nc1nc2ccc3sc(C)nc3c2s1`, the figure is 17.2% (inactive). Take `O=c1[nH]ncc2c3ccccc3n(Cc3ccccc3)c12`: the inhibition is 36.5% (inactive).

Regarding `Cc1ccccc1SCC(=O)N/N=C/c1ccc(F)cc1`, the inhibition was 4.1% (inactive). The figure for `Cc1nnnn1/C(=C\c1ccccc1)C(=O)OCC(=O)NC(C)(C)C` is 91.3% (active); for `CCOc1ccc(C(=O)Nc2nnc(S(=O)(=O)N3CCCCC3)s2)cc1` it is 2.6% (inactive).

Regarding `CC(/C=N/n1cnnc1)=C\c1ccccc1`, the inhibition was -1% (inactive). The figure for `O=C(O)CSc1nnc(CSc2nc3ccccc3s2)n1-c1ccccc1` is -26.6% (inactive); for `COc1cc(C(=O)Nc2sc(C)c(C)c2C(=O)O)cc(OC)c1OC` it is -18.1% (inactive). As for `O/C=c1\ccc2cccc3nc(C(F)(F)F)nc1c23`, the figure is 38% (active). The figure for `O=c1c2cc(Br)ccc2nc(-c2ccccc2)n1O` is 6.1% (inactive). For `COc1ccccc1C(=O)NC(=S)/C=C1/N(C)c2ccccc2C1(C)C`, the inhibition is 90.4% (active). The figure for `Cc1ccc(CCNC(=O)C23C[C@H]4C[C@@H](C2)CC(n2nnc(C)n2)(C4)C3)cc1` is -3.3% (inactive); for `NCCN1C(=O)S/C(=C\c2ccc3c(c2)OCO3)C1=O` it is 27.3% (active).

As for `COc1cc(C2NC(=S)NC(C)=C2C(=O)Nc2ccc(C)cc2)ccc1O` (centres undefined), the inhibition was -50% (inactive). The figure for `O=C(NC(=S)Nc1nc(-c2cccc([N+](=O)[O-])c2)cs1)c1ccccc1Cl` is -36.4% (inactive); for `Cc1cc(C)c(S(C)(=O)=O)c(S(=O)(=O)c2ccc(Cl)cc2)n1` it is -33.9% (inactive); for `O=C(CN1CCCC1=O)NC1(C(F)(F)F)NC(=O)N(Cc2ccccc2)C1=O` (centres undefined) it is -22.8% (inactive). The figure for `O=C(N/N=C/c1ccc(OC(=O)c2cccc(F)c2)cc1)c1cccnc1` is -21% (inactive); for `C=CCN=C1NN=C(c2ccc3c(c2)OCCO3)CS1` it is 67.8% (active). For `CCOC(=O)c1c(NC(=O)CC)sc2c1CCN(Cc1ccccc1)C2`, the inhibition was -21.7% (inactive). The figure for `CCC(CC)c1nc(NCCC(=O)O)c2ccccc2n1` is -13.4% (inactive). For the compound `COC(=O)Nc1ccc(N2CCOCC2)c(S(=O)(=O)N2CCOCC2)c1`, the inhibition is -18% (inactive).

For `O=C(O)CCCCCCC1C(=O)NC(=O)N1CCC(O)C1CCCCC1` (centres undefined), the inhibition is 75.2% (active). As for `CC(=O)c1ccc(S(=O)c2ccccc2)cc1` (centres undefined), the figure is -22.4% (inactive). Consider `CCOC(=O)Cc1cnc(NC(=O)Cn2nnc(-c3ccc(OCC)cc3)n2)s1`, for which the inhibition is 0.4% (inactive). The figure for `COc1cc(C2NC(=O)NC(C)=C2C(C)=O)cc(OC)c1OC` (centres undefined) is 54.9% (active); for `O=C(CN1C(=O)NC2(CCCCCCC2)C1=O)NC1CCCc2ccccc21` (centres undefined) it is -29.3% (inactive); for `O=C(Nc1cccc([N+](=O)[O-])c1)Nc1cccc([N+](=O)[O-])c1` it is -8.2% (inactive). With `O=C(NCCc1c[nH]c2ccccc12)c1ccc([N+](=O)[O-])cc1`, the inhibition was -37.7% (inactive). As for `CCCCCCn1c(CN2CCCCC2C)nc2c1c(=O)n(C)c(=O)n2C` (centres undefined), the figure is -20.6% (inactive); as for `CC1CCCC(NC(=O)c2ccc(CNc3c(N4CCCC4)c(=O)c3=O)cc2)C1C` (centres undefined), -28.2% (inactive). As to `COc1ccc2c(c1)c1nc3n(c(=O)c1n2CC(=O)Nc1ccccc1)CCS3`, the inhibition was -17.5% (inactive). As for `COc1cccc2sc3ccc(C#Cc4ccc(N)cc4)cc3c(=O)c12`, the figure is -70% (inactive); as for `COC(=O)c1ccc(Cl)c(NC(=O)c2cccc([N+](=O)[O-])c2C)c1`, -17.4% (inactive). In the case of `O=C(CN1CCc2ccccc2C1)Nc1cc(S(=O)(=O)N2CCOCC2)ccc1N1CCOCC1`, the inhibition was -17.8% (inactive). The figure for `Cc1ccc(O)c(C=Nc2cc(C)ccc2O)c1` is -25.5% (inactive).

`Cc1cc(C(C)(C)C)ccc1OCCCCN1CCCC1`: the inhibition is -74.5% (inactive). As for `Cc1ccc(C(C(=O)NC2CCCCC2)N(Cc2ccccc2)C(=O)Cc2c[nH]c3ccccc23)o1` (centres undefined), the figure is -26.2% (inactive); as for `COc1ccc(OC)c2c1sc(=NC(=O)c1cccc(N3C(=O)CCC3=O)c1)n2C`, -1.9% (inactive); as for `CCc1ccc(NC(=O)c2cc(CC(C)C)on2)cc1`, -39.3% (inactive). As for `Cc1c(NC(=O)c2ccc(N(Cc3ccccc3)S(C)(=O)=O)cc2)c(=O)n(-c2ccccc2)n1C`, the figure is -26.8% (inactive); as for `Cc1c(Cl)cccc1NC(=O)Nc1c(C)n(C)n(-c2ccccc2)c1=O`, -22.5% (inactive); as for `COc1ccc(/C=N/NC(=O)c2cccnc2)cc1O`, 20% (inactive). For `O=C(CNS(=O)(=O)c1ccccc1)NCC(=O)OCc1ccc(Cl)cc1`, the inhibition was -12.2% (inactive). The figure for `COCCNC(=O)/C(C#N)=C/C=C/c1ccccc1` is -4.8% (inactive).

As to `COC(=O)N/N=C/c1cn(CCCOc2ccccc2)c2ccccc12`, the inhibition was 25.7% (inactive). The figure for `CCO[C@@H]1OC(C(=O)N2CCOCC2)=C[C@H](C)[C@H]1CCCO` is -28.1% (inactive); for `CCO[C@H]1OC(C(=O)N2CCN(C)CC2)=C[C@@H](C)[C@@H]1CCCO` it is -35.3% (inactive).

For the compound `C=CCn1c(CSc2ccccc2[N+](=O)[O-])n[nH]c1=S`, the inhibition was -1.6% (inactive). As for `COc1ccc(/C(N)=N/OC(=O)c2cccs2)cc1OC`, the figure is -61.8% (inactive). Consider `O=C(COc1ccc2ccc(=O)oc2c1)Nc1ccc(CCO)cc1`, for which the inhibition was -6% (inactive). For `O=S(=O)(Nc1nc2ccccc2nc1Nc1ccc2c(c1)OCO2)c1ccccc1`, the inhibition was 57.6% (inactive). As for `O=C1CC(Cc2ccc(Br)cc2)C(=O)N1c1ccccc1` (centres undefined), the figure is -19.8% (inactive). As for `O=C(Nc1ccccc1)Nc1cccc(C(F)(F)F)c1`, the figure is -33.9% (inactive). The figure for `O=C(NCC(O)c1ccc([N+](=O)[O-])cc1)Nc1ccccc1` (centres undefined) is -4.6% (inactive); for `Cc1ccc(-c2nc(CN3CCCC(C(=O)N4CCOCC4)C3)c(C)o2)cc1` (centres undefined) it is -23.5% (inactive); for `S=c1sc2c(N3CCOCC3)ncnc2n1-c1ccccc1` it is 9% (inactive).

In the case of `Cc1ccccc1C(=O)Nc1ccccn1`, the inhibition is -7.2% (inactive). The figure for `CCCc1cc(=O)[nH]c(SCC(=O)NCCC2=CCCCC2)n1` is -16.8% (inactive).

Turning to `Cc1csc2c(N3CCN(C(=O)Nc4ccccc4)CC3)ncnc12`, the inhibition is 7.4% (inactive). The figure for `COCCCn1c(SCc2ccccc2)nc2cc(OC)c(OC)cc2c1=N` is 5.9% (inactive).

For the compound `Nn1cnnc1N/N=C/c1cc(Br)cc(Br)c1O`, the inhibition is 82.4% (active). The figure for `COc1ccc(NCCC(O)c2ccc(Cl)cc2)cc1` (centres undefined) is -11.5% (inactive).

As for `COCCn1c(=NC(=O)/C=C/c2ccccc2Cl)sc2cc(NC(C)=O)ccc21`, the inhibition was 85% (active).

As for `CC1CCC(NC(=O)COc2ccccc2C(N)=O)CC1` (centres undefined), the inhibition is -22% (inactive). As for `CCOc1ccc(-c2nc(N)ncc2-c2ccccc2)c(O)c1`, the figure is 2.9% (inactive).

For the compound `O=C(NNC1=Nc2ccccc2SC1)c1ccc(Cl)cc1`, the inhibition was 78.1% (active). The figure for `O=S(=O)(CC(CN1CCCCC1)N1CCCCC1)c1ccccc1` (centres undefined) is 9.2% (inactive).

These data come from PubChem BioAssay AID1578 (Sanford-Burnham Center for Chemical Genomics, 2009).
